In the library only some 2% were active in any assay of this set; here they are far more common.
LYPLA1 inh – LYPLA1 inhibitors, primary screen, counter-screen for PME1 inhibitor project, biochemical, fluorescence polarization, FP-Rh probe ABPP. Acyl-protein thioesterase 1 (Homo sapiens), O75608. recombinant LYPLA1. inhibition, % at 5.9 µM. hit rate 0.16% among 320,000. AID 2174, 2009;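 active = inhibition above the mean of all tested compounds plus 3 SD, set per campaign, cut at about 14% in these data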;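 note: inhibitors block serine hydrolase probe labeling of LYPLA1 so polarization falls; 0% = enzyme with DMSO and 100% = wells lacking LYPLA1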
PME-1 inh – PME-1 inhibitors via competitive probe labeling, primary screen, biochemical, fluorescence polarization, FP-Rh probe, HTS; recombinant PME-1; inhibition, % at 5.9 µM; hit rate 0.53% among 320,000;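 active = inhibition above the campaign mean of all compounds plus 3 SD, cut at about 26% in these data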;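 note: competitive labeling of PME-1 active site by serine hydrolase directed probe; 0% = PME-1 with DMSO and 100% = wells lacking PME-1 enzyme; inhibitors block probe labeling so polarization falls and inhibition rises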
PREPL inhibitor – PREPL enzyme inhibitors, primary screen, biochemical, fluorescence polarization. recombinant PREPL, fluorescence polarization activity-based probe. inhibition, % at 5.96 µM. hit rate 0.68% among 320,000;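 note: 0% = enzyme with DMSO and 100% = wells lacking enzyme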
LYPLA2 inh – LYPLA2 inhibitors, primary screen, counter-screen for PME1 inhibitor project, biochemical, fluorescence polarization, FP-Rh probe ABPP. Acyl-protein thioesterase 2 (Homo sapiens), O95372. recombinant LYPLA2. inhibition, % at 5.9 µM. hit rate 0.38% among 320,000;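 active = inhibition above the screen-wide mean plus 3 SD, limit set per campaign, cut at about 26% in these data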;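 note: 0% = LYPLA2 with DMSO and 100% = wells lacking LYPLA2 enzyme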
Target sequence (O95372 whole entry, looked up): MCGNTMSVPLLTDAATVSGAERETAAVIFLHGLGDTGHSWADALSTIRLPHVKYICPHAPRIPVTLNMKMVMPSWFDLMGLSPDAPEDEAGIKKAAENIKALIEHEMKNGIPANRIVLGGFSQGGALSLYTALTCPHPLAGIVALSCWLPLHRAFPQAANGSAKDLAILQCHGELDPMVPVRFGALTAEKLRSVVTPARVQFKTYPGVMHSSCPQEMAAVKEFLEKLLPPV
Fam108B counter – mouse Fam108B serine hydrolase inhibitors, primary screen, counter-screen for RBBP9 inhibitor project, biochemical, fluorescence polarization. recombinant Fam108B, FP-Rh probe fluorescence polarization. inhibition, % at 9.51 µM. hit rate 0.33% among 300,000. AID 1947, 2009;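 active = inhibition above the screen mean inhibition plus 3 SD, computed separately per campaign, cut at about 18% in these data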;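 note: inhibitors lower polarization as less probe binds the enzyme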
GSTO1 inh – inhibitors of recombinant GSTO1, primary screen, counter-screen for RBBP9 inhibitor project, biochemical, fluorescence polarization. Glutathione S-transferase omega-1 (Homo sapiens), P78417. activity-based probe fluorescence polarization. inhibition, % at 5.96 µM. hit rate 1.1% among 300,000. AID 1974, 2009;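 active = inhibition above the campaign mean inhibition plus 3 SD, cut at about 35% in these data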;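 note: 0% = GSTO1-1 with DMSO and 100% = wells lacking GSTO1-1 enzyme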
Target sequence (P78417 whole entry, looked up): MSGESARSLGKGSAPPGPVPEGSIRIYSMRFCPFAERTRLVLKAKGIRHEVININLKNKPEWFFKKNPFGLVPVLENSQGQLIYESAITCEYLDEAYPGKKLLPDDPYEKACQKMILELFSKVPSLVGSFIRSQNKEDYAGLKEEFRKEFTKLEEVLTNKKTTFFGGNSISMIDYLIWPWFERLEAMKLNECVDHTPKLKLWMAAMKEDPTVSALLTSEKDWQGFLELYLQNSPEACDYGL
PREPL inh cf – human PREPL enzyme inhibitors, confirmation, biochemical, fluorescence polarization | shares compounds with PREPL inhibitor | recombinant PREPL, fluorescence polarization activity probe | inhibition, % at 5.96 µM | hit rate 67% among 2,000;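 note: 0% = protein with DMSO and 100% = wells lacking protein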
Numbers without * were called inactive; . = not tested or not shown. Cut-off read from the data, not from the text of the source, unless noted: active = inhibition above about 43%; inactive = the rest.

SMILES	LYPLA1 inh	PME-1 inh	PREPL inhibitor	LYPLA2 inh	Fam108B counter	GSTO1 inh	PREPL inh cf
C(=N\Nc1nc2ccccc2s1)/c1ccccn1	1.0	12.9	22.6	-2.6	4.4	-10.6	.
CCN(CC)c1ccc(-c2nn3c(-c4n[nH]c5c4CCC5)nnc3s2)cc1	-0.6	22.5	78.8*	3.1	-3.0	-3.4	68.1*
CC(Sc1nnnn1C)C(=O)Nc1cc(S(=O)(=O)N2CCCCC2)ccc1Cl (centres undefined)	1.6	4.8	2.9	0.4	.	.	.
Cc1ccc(S(=O)(=O)N2[C@@H](c3ccc(Br)cc3)C(C(=O)O)=CC[C@H]2c2ccc3c(c2)OCO3)cc1	.	.	-5.1	.	.	.	.
Cc1c(C(=O)N2CCN(Cc3ccc4c(c3)OCO4)CC2)sc2ncnc(N3CCN(c4ccccc4)CC3)c12	0.3	3.4	45.3*	5.5	3.8	1.0	48.1*
Cc1[nH]c(C)c(S(=O)(=O)NCCc2ccc(S(N)(=O)=O)cc2)c1C(=O)N1CCCC1	-1.0	-4.2	53.9*	-1.7	-0.7	-5.1	12.7
O=c1[nH]c2ccc(NCc3ccccc3OCc3ccc(Cl)cc3)cc2[nH]1	2.6	9.1	72.5*	6.9	4.3	-12.6	73.1*
C=CCn1cc(/C=N/Nc2nc3ccccc3[nH]2)c2ccccc21	1.0	2.9	44.6*	11.7	14.2	-6.0	49.9*
CCC(CO)Oc1cc(NCc2ccc(Cl)cc2)c2ncn(C(C)C)c2c1 (centres undefined)	.	.	48.1*	.	.	.	22.6
Cc1c(/C=N/Nc2nc3ccccc3[nH]2)c2ccccc2n1C	-4.1	5.9	45.1*	4.2	8.2	-57.3	36.4
COc1ccc(-n2nc3c(N4CCC(C(=O)NCC(C)c5ccccc5)CC4)nnc(C)c3c2C)cc1 (centres undefined)	-0.4	6.3	49.7*	-0.6	2.2	0.8	42.9
Clc1cccc(-c2ccc(C3Nc4cccc5cccc(c45)N3)o2)c1	.	.	49.0*	.	.	.	60.9*
CC(=O)Nc1nc(-c2ccc([N+](=O)[O-])cc2)cs1	-2.0	-4.1	-6.9	-3.6	-0.5	7.7	.
CCn1cc(C(=O)N[C@@H](C)C(=O)NCCCn2ccnc2)c(=O)c2cc3c(cc21)OCO3	1.4	8.8	8.1	4.1	-2.4	5.4	.
C=C1c2cccc(O)c2C(=O)C2C(=O)[C@]3(O)C(=O)C(C(N)=O)C(=O)[C@@H](N(C)C)[C@@H]3[C@@H](O)[C@H]12 (some centres undefined)	.	.	61.7*	.	.	.	2.2
CC(NCC(=O)Nc1ccccc1C(=O)NC1CC1)c1ccc(F)cc1F (centres undefined)	3.7	-0.6	2.4	9.1	.	.	.
COc1cccc(/C=N/n2c(N)c(S(=O)(=O)c3cccs3)c3nc4ccccc4nc32)c1OC	2.2	-7.5	-6.1	4.8	-9.5	-3.0	.
CCCCCCC(=O)N1C/C=C\C(c2ccc(OC)cc2)N(Cc2ccc(F)cc2)C(=O)[C@H]1Cc1ccccc1 (some centres undefined)	-2.9	-0.4	47.5*	-1.9	7.1	8.9	44.0*
O=C(CSc1nnc(COc2ccc(Cl)cc2)o1)NC1CC2CCC1C2 (centres undefined)	-2.2	0.3	46.5*	-1.8	0.7	4.5	35.7
COc1cc(/C=N\NC(=O)OC(C)(C)C)ccc1OC(=O)c1ccco1	-1.1	-3.3	10.3	-2.7	-1.7	0.3	.
COc1cc(/C(C)=N/NC(=O)C(O)(c2ccccc2)c2ccccc2)ccc1O	0.2	-6.8	0.6	12.8	1.2	-4.0	.
Cc1cc2nc3n(c2cc1C)CCCN3	1.3	6.0	10.1	7.9	-4.0	2.6	.
CC(=O)NCc1ccc(S(=O)(=O)NC(C(=O)O)C(C)C)cc1 (centres undefined)	-3.3	-11.8	14.5	0.9	0.8	-1.2	.
CC(NC(=O)Cc1ccc(S(=O)(=O)N2CCOCC2)s1)c1ccc(Cl)c(Cl)c1 (centres undefined)	-4.0	5.0	-3.0	-1.1	-1.9	-0.1	.
Cc1ccc(Sc2cnn(-c3ccccc3)c(=O)c2Cl)cc1	7.4	2.8	46.2*	1.4	3.9	11.2	38.4
SMILES	LYPLA1 inh	PME-1 inh	PREPL inhibitor	LYPLA2 inh	Fam108B counter	GSTO1 inh	PREPL inh cf
COc1cc(/C=C2/C(=O)NN(c3cccc(C)c3)C2=O)ccc1OC(=O)c1ccco1	-0.6	10.8	56.2*	9.2	1.3	9.4	37.7
Cc1cc([N+](=O)[O-])nn1CC(=O)N1c2ccccc2CC1C (centres undefined)	-2.5	7.4	6.5	0.7	3.6	1.8	.
O=C1c2c(O)ccc(O)c2C(=O)c2c(NCCNCCO)ccc(NCCNCCO)c21	2.2	1.9	101.5*	4.1	6.1	4.5	98.2*
Cc1[nH]n(-c2ccccc2)c(=O)c1C(c1ccccc1[N+](=O)[O-])C(C#N)C#N (centres undefined)	0.0	2.1	3.3	1.7	5.3	7.7	.
Cc1c(C(=O)N2CCN(Cc3ccc4c(c3)OCO4)CC2)sc2ncnc(N3CCN(c4ccccc4F)CC3)c12	-2.9	-0.1	48.0*	5.1	-2.3	5.1	44.2*
CC(C)N(C(=O)[C@H]1CC(CC(=O)NCC23CC4CC(CC(C4)C2)C3)C(=O)N2CCc3c([nH]c4ccccc34)[C@]12C)C(C)C (some centres undefined)	.	.	9.7	.	.	.	.
O=C(/C=C/c1cccc([N+](=O)[O-])c1)NCCSc1ccccc1	2.0	3.4	46.2*	4.8	0.1	1.1	41.4
COc1ccc(-n2c(-c3ccccc3)cc3c2CCCC3=O)cc1	-0.1	14.6	48.9*	-1.4	1.2	-0.7	40.8
CCN1CCN(C(=O)C(C)Nc2ccc(OC)cc2OC)CC1 (centres undefined)	-2.6	-3.4	50.4*	-4.3	4.9	13.3	46.0*
Cc1nc2ccc([N+](=O)[O-])cc2c(=O)n1Cc1cccc(Br)c1	-2.3	6.8	45.3*	-1.7	-2.0	12.0	34.3
Cc1nn(-c2ccccc2)c(Cl)c1/C=N/NC(=O)c1cccc(S(=O)(=O)N2CCCC2)c1	-4.5	1.6	12.2	3.8	-6.3	-0.4	.
Cc1cccc(Nc2nnc(SC/C(O)=C(\C#N)c3nc4ccccc4[nH]3)s2)c1	-5.9	16.1	31.5	-11.2	5.4	10.1	.
CCCCCN=C(N)N/N=C/c1c[nH]c2ccc(OC)cc12	1.5	8.6	80.4*	4.7	2.1	-3.4	66.2*
COc1cc(OC)cc(-c2c(C#Cc3ccsc3)c3cc(-c4cc(F)cc(F)c4)ccc3n2C)c1	.	.	20.9	.	.	.	.
O=S(=O)(NCCN1CCOCC1)c1cc(Cl)ccc1Cl	0.1	-0.5	-5.4	6.3	0.3	-8.2	.
COc1ccccc1N1CN(S(=O)(=O)c2ccc(C)cc2)c2nc3ccccc3nc21	.	.	15.1	.	.	.	.
O=C(NC1CCCCC1)c1ccc(CS(=O)Cc2ccc(Cl)cc2)o1 (centres undefined)	0.9	2.7	9.1	2.6	-3.0	1.2	.
